An excerpt weighted towards active compounds, which were near 0.88% of everything screened.
CtBP-E1A blk – CtBP/E1A binding inhibition. 0.49% of 340,000 active. AlphaScreen GST-E1A/His-CtBP binding, 1536-well; active compounds read low. activity change, % (test concentration not listed)
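Protein mix (5X: 125 nM each GST-E1A, His-CtBP) was incubated with pinned compound 2 h at 37 deg C in dark, in 50 mM Tris pH 8.0 buffer with 300 mM NaCl. Glutathione donor and nickel acceptor beads followed; AlphaScreen signal read after 1 h.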
RGS4 inh – inhibitors of human regulator of G protein signaling 4. P49798. Transcreener GDP fluorescence polarization, RGS4-accelerated GTP hydrolysis. Potency, µM (titrated, usually from 114 µM), hits mostly inhibitors. 0.039% of 390,000 active. AID 504845; active = well fitted curve in the direction sought with a large enough effect; inconclusive = small, poorly fitted or top-dose-only effect, or another doubt; inactive = no such curve, though single readings can be large; an effect the other way counts as inactive or inconclusive; note: nearly all actives have a fitted effect of over 75% in size
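MLSMR compounds (23 nl, pin-transferred) preincubated 10 min at room temperature with a 500nM (2x) first reagent, then RGS4 at 900nM (2x) plus Transcreener GDP mix added; fluorescence polarization (620/688 nm) read before and after 90 min at 30 °C.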
pAkt inh – blocks phosphorylation of Akt. Neuro2A IGF-stimulated pAkt S473 HTRF, 20 min; active compounds read low. activity change, % for hits at 50 µM. 0.32% of 360,000 active. AID 651550; in the data active = activity change below about -80%; inconclusive = mostly about -51% to -80%
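Single-point screen (50 µM final compound) in Neuro2A cells stimulated 20 min with 6 nM IGF at 37 deg C. After lysis, Ser473-phosphorylated Akt read by HTRF (ex 330 nm, em 615/665 nm) as the 665/615 ratio.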
Six1-Eya2 blk – inhibitors of human Six1/Eya2 interaction | Q15475+O00167 | AlphaScreen GST-Six1/His-Eya2 binding, biochemical; active compounds read low | AID 651725 | 0.56% of 360,000 active | activity change, % (no concentration beside the values)
Target sequence (O00167 whole entry, looked up): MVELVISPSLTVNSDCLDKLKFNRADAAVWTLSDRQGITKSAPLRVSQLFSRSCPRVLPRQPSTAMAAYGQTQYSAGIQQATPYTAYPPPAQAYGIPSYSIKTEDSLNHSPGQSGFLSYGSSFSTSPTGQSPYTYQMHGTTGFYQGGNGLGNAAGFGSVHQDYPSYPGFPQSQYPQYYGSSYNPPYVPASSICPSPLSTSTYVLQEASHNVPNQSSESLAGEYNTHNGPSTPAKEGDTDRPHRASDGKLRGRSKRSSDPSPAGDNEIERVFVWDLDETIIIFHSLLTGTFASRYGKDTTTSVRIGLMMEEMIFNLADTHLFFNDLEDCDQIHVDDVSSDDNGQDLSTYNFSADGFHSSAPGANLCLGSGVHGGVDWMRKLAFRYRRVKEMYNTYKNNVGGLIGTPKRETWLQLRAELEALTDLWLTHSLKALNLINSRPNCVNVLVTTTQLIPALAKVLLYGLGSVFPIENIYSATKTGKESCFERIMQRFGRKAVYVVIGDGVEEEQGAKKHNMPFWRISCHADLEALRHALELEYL
Target sequence (Q15475 whole entry, looked up): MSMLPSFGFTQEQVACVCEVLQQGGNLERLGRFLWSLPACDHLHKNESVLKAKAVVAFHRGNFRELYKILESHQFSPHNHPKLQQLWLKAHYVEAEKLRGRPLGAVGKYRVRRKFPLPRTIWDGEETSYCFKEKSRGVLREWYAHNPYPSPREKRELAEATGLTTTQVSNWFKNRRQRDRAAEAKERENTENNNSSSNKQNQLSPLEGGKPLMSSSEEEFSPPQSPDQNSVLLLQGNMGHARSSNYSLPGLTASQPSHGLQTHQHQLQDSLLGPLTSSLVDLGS
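Homogeneous AlphaScreen proximity assay pairing GST-Six1 with His-tagged Eya2 (added as 5X mix: 250 nM and 500 nM) in 50 mM Tris pH 8.0, 300 mM NaCl, 1 mM TCEP. Glutathione donor and nickel acceptor beads; 1 h, 37 °C, dark.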
Glioma ERSR ind – inducers of ER stress response in human glioma cells | 0.02% of 420,000 active | Potency, µM, usual class: activators | U87-MG GRP78 promoter luciferase reporter, 16 h; active = well fitted curve in the direction sought with a large enough effect; inconclusive = small, poorly fitted or top-dose-only effect, or another doubt; inactive = no such curve, though single readings can be large; an effect the other way counts as inactive or inconclusive; note: series mostly up to about 76 µM; nearly all actives have a fitted effect of over 35% in size
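ERSR induction read as luciferase luminescence (Bright-Glo, 10 min at room temperature) in stably transfected human U87-MG glioma cells exposed to compounds for 16 h, using GRP78 as sensor.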
Large screens that a line does not name were inactive. Cut-off read from the data, not from the text of the source, unless noted: active = activity change below about -65%; inconclusive = mostly about -30% to -63%; inactive = weaker than that.

O=C(CCC1COc2ccccc2O1)N1CCCC1 (stereo not given)	pAkt inh -100.3%
COC(=O)C1=C(C)N(c2cccc(Cl)c2)C(=O)C1	pAkt inh -118%
O=C(NCCO)c1cccc2c1C(=O)c1ccccc1-2	none
CC(C)(C)NC(=O)CSc1nncn1NCc1cccc2ccccc12	pAkt inh -113%
COc1ccc(S(=O)(=O)n2nc(OC(=O)c3c(-c4ccccc4Cl)noc3C)cc2N)cc1	CtBP-E1A blk inconclusive, Six1-Eya2 blk -72
NC(=O)[C@@H]1CCCN1C(=O)CCN1Cc2ccccc2OC(c2ccccc2F)C1 (stereo not given in full)	none (no result: CtBP-E1A blk, RGS4 inh, pAkt inh, Six1-Eya2 blk)
CS(=O)(=O)N1CCN(c2ccc(NC(=S)NC(=O)c3cccs3)cc2)CC1	none (no result: CtBP-E1A blk)
OCC1OC([S-])[C@H](O)C(O)C1O.[Au+] (stereo not given in full)	none (no result: CtBP-E1A blk, RGS4 inh, pAkt inh, Six1-Eya2 blk)
O=C(O)c1ccccc1-c1ccc(C=c2sc3nc4cc(Br)cnc4n3c2=O)o1	CtBP-E1A blk inconclusive, Six1-Eya2 blk -69 (no result: RGS4 inh)
C[N+]1(CC(=O)c2ccc3ccccc3c2)CCOCC1	none (no result: CtBP-E1A blk, RGS4 inh, pAkt inh, Six1-Eya2 blk)
COc1ccc(/C=N/NC(=O)Cn2nc([N+](=O)[O-])cc2C)c(OC)c1OC	none (no result: CtBP-E1A blk)
Cc1c(N/N=C(\C#N)C(=O)c2ccc(Cl)cc2)c(=O)n(-c2ccccc2)n1C	CtBP-E1A blk -76, Six1-Eya2 blk -82
O=C(NCc1nnc2n1CCN(Cc1cc3c(cc1Cl)OCO3)CC2)c1cccc(F)c1	none (no result: CtBP-E1A blk, RGS4 inh, pAkt inh, Six1-Eya2 blk)
Cc1nn(-c2nc(-c3ccco3)cc(C(F)(F)F)n2)c(C)c1Cl	pAkt inh -116%
Cc1ccc(NC2=CC(=O)C(=O)c3ccccc32)cc1	CtBP-E1A blk inconclusive
COc1ccc(C(=O)Nc2cccc(-c3nnc(-c4ccco4)o3)c2)cc1	CtBP-E1A blk inconclusive, Six1-Eya2 blk inconclusive
Cc1ncc2c(c1CNC(=O)c1ccc3c(c1)OCO3)CCN(C(=O)/C=C/c1ccccc1Cl)C2	none (no result: CtBP-E1A blk, RGS4 inh, pAkt inh, Six1-Eya2 blk)
Cc1c(C(=O)N2CCCCCC2)sc2ncnc(NCC3CCCO3)c12 (stereo not given)	none (no result: CtBP-E1A blk, RGS4 inh, pAkt inh, Six1-Eya2 blk)
O=C1c2cccc(NCCNCCO)c2C(=O)c2cccc(NCCNCCO)c21	Six1-Eya2 blk -71
Nc1ccc(C(=O)N/N=C/c2cn(Cc3ccc(F)cc3)c3ccccc23)cc1	none
COc1ccc(Br)cc1C(=O)CCC(=O)OCC(=O)Nc1cc(C(N)=O)cc(C(N)=O)c1	CtBP-E1A blk -70, Six1-Eya2 blk inconclusive
O=C(c1ccc(Cn2cc(Cl)cn2)o1)N1CCN(Cc2ccc3c(c2)OCO3)CC1	pAkt inh -110.6%
CC(=O)O[C@H]1C[C@@H]2CC[C@@H]3[C@H](CC[C@]4(C)[C@H](OC(C)=O)[C@@H](N5CC[N+](C)(C)CC5)C[C@@H]34)[C@@]2(C)C[C@@H]1N1CC[N+](C)(C)CC1	none (no result: CtBP-E1A blk, RGS4 inh, pAkt inh, Six1-Eya2 blk)
COC(=O)C1=C(C)NC(C)=C(C(=O)O[C@H]2CCN(Cc3ccccc3)C2)C1c1cccc([N+](=O)[O-])c1 (stereo not given in full)	none (no result: CtBP-E1A blk, RGS4 inh, pAkt inh, Six1-Eya2 blk)
Cn1nnnc1-c1cc(Br)ccc1NC(=O)c1ccccc1	pAkt inh -104%
NC1=NN=C(N2N=C(c3ccccc3)CC2(O)C(F)(F)F)n2ncnc2C1 (stereo not given)	CtBP-E1A blk -69.9, Six1-Eya2 blk inconclusive
CC(N)c1csc(Nc2cc(Oc3ccccc3)ncn2)n1 (stereo not given)	CtBP-E1A blk -68, Six1-Eya2 blk inconclusive (no result: RGS4 inh)
S=C(Nc1ccccc1)c1ccccn1	CtBP-E1A blk -75, RGS4 inh inconclusive, Six1-Eya2 blk -84
CSCCC(NC(=O)[C@H](Cc1c[nH]c2ccccc12)NC(=O)CNC(=O)[C@H](CCSC)NC(=O)[C@H](Cc1ccc(OS(=O)(=O)O)cc1)NC(=O)[C@@H](N)CC(=O)O)C(=O)N[C@@H](CC(=O)O)C(=O)N[C@@H](Cc1ccccc1)C(N)=O (stereo not given in full)	none (no result: CtBP-E1A blk, RGS4 inh, pAkt inh, Six1-Eya2 blk)
COc1cc([N+](=O)[O-])cc(/C=N/NC(=O)Cn2nc(C)cc2C)c1O	CtBP-E1A blk inconclusive, Six1-Eya2 blk -90.6
Cc1cc(N/N=C/c2ccc(O)cc2O)nc(-n2nc(C)cc2C)n1	CtBP-E1A blk -80, Six1-Eya2 blk -70
Cc1cnc(SCc2ccccn2)nc1C1CCCN(C(=O)c2noc3c2CCCC3)C1 (stereo not given)	none (no result: CtBP-E1A blk, RGS4 inh, pAkt inh, Six1-Eya2 blk)
O=C(O)CCNc1ccc(NCCC(=O)O)c2c1C(=O)c1ccccc1C2=O	Six1-Eya2 blk -85 (no result: CtBP-E1A blk)
COc1ccccc1C1CN(CC(=O)NCC2OCCc3ccccc32)Cc2ccccc2O1 (stereo not given)	none (no result: CtBP-E1A blk, RGS4 inh, pAkt inh, Six1-Eya2 blk)
O=c1nc2c(O)cccn2c2c1c(=O)[nH]c1ccccc12	Six1-Eya2 blk -83
Cc1ccc(NC(=O)CCSc2nnc(-c3ccco3)o2)cc1	none
COc1ccccc1-c1noc(CCC(=O)Nc2cccc(C(F)(F)F)c2)n1	pAkt inh -105%
O=C1CCC[C@@H]2C[C@@]3(C[C@@H]4CCN1[C@H]24)Nc1cc([N+](=O)[O-])ccc1NC3=NCc1ccccc1	none (no result: CtBP-E1A blk, RGS4 inh, pAkt inh, Six1-Eya2 blk)
O=C1c2ccccc2C(=O)c2c1ccc(O)c2O	CtBP-E1A blk inconclusive, Six1-Eya2 blk -65
O=C1c2ccc(O)c(O)c2C(=O)c2c(O)ccc(O)c21	none (no result: CtBP-E1A blk, RGS4 inh, pAkt inh, Six1-Eya2 blk)
O=C1/C(=C/C=C/c2ccco2)SC(=S)N1c1ccc(O)cc1	CtBP-E1A blk inconclusive, Six1-Eya2 blk inconclusive

Screening data from PubChem.
